Molecules are shown by their SMILES. Active and inactive are the calls of the source.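 Rule for the calls, unless noted: active = NADPH fluorescence slope more negative than the mean of all samples by about 3 SD, 99.7% confidence; inactive = the rest.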

The inhibition is the change of the read-out against control, counted positive when it falls.

Test [1] in a line: inhibitors of TNFa-induced NFkB p65 translocation, primary screen, imaging, HUVEC, MLSMR starter and 10KST1 sets (AID 438;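 active = inhibition above 20% together with a positive visual image hit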;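 note: compound added about 3h40 before a 20 min TNFalpha stimulation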;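 for inhibition: signal is the nuclear over cytoplasmic p65 intensity ratio per well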). The following applies: HUVEC TNFa-induced p65 nuclear translocation; cell count: measured here: nuclei count (cytotoxicity indicator), at 2.08 µM; inhibition: at 2 µM, stronger effect = higher value, 0% TNFa-plus-vehicle, 100% no-TNFa wells.
Test [2] is described as follows: reduction of polyQ htt aggregates in cells – imaging, exon1htt(103Q)mCFP cells, high-content imaging, primary screen (AID 483;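 active = visual image review flags a hit and inhibition of aggregation exceeds 20%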;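 note: compound exposure lasted 3 days before fixation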;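 for nuclei count: percent of the per-plate median nuclei count of sample wells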). The following applies: exon1htt(103Q)mCFP cell line, aggregate imaging, at 2 µM; inhibition of aggregation: stronger effect = higher value; nuclei count: measured here: cell count, toxicity.
The nature of test [3]: endothelial E-selectin expression blockers – imaging, HUVEC, immunofluorescence, MLSMR starter and 10KST1 sets, primary screen (AID 487;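 active = visually confirmed hit in the image check and inhibition above 20%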;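 for inhibition: signal is fraction of cell area covered by stained E-selectin grains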;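 for nuclei count: 100% = median nuclei count of all wells on the same plate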). The following applies: HUVEC TNFalpha-induced E-selectin immunofluorescence imaging, at 2 µM; inhibition: stronger effect = higher value; nuclei count: measured here: cell number, toxicity.
Test [4] has as its target Voltage-gated potassium channel subunit beta-2 (Rattus norvegicus) (UniProt P62483). Briefly: inhibitors of rat Kvbeta2 reductase activity – biochemical, NADPH fluorescence, primary screen (AID 622;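 active = fluorescence slope higher than the sample average by over 3 SD, cut at about -0.22 in these data, passing the limit was not always enough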;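 note: slope of raw intensity against log time taken from 70 to 1610 s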). The following applies: recombinant KvBeta, 4-cyanobenzaldehyde reduction, at 10 µM, stronger effect = higher value.
For test [5] the target is unchanged. The test can be described thus: enhancers of rat Kvbeta2 NADPH turnover – biochemical, NADPH fluorescence, primary screen (AID 623).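 Note: fluorescence intensity change per second fitted from 20 to 320 s.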 The following applies: Recombinant KvBeta, NADPH fluorescence decrease slope, 10 min; at 10 µM; stronger effect = lower value.
In test [6] the target is Alpha-2C adrenergic receptor (Homo sapiens) (UniProt P18825). The test can be described thus: compounds altering alpha2C-coupled GIRK flux – cell-based, HEK293 alpha2C/GIRK1/2, thallium flux, primary screen (AID 624;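 active = fluorescence slope after compound addition differing from the mean of all screened samples at 99.7% confidence, in either direction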;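 note: slope of fluorescence ratio to pre-addition baseline per second over 15 to 24 s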). The following applies: thallium flux BTC fluorescence, at 10 µM, actives lie on both sides.
A short description of test [7]: blockers of RIG-like receptor reporter activation – cell-based, Sendai virus stimulus, luciferase, 10K MLSCN set, TLR/RLR signaling modifier project, primary screen (AID 602276;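 active = inhibition at or above 50% at 10 µM; inactive = inhibition below 50%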;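 note: firefly luciferase from ISG56 promoter only with Renilla not read in this screen; 0% = Sendai virus plus DMSO and 100% = medium plus DMSO without virus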). The following applies: HEK293 RL24 IRF3 luciferase reporter, at 10 µM, stronger effect = higher value. A general note: In a reporter assay the amount or activity of a reporter protein is the signal.
Test [8] can be described thus: TLR3 IRF3 reporter activation blockers – cell-based, poly I:C stimulus, luciferase, 10K MLSCN set, primary screen (AID 602277;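 active = inhibition of the reporter signal at or above 50%; inactive = inhibition below 50%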). The following applies: HEK293-TLR3 RL24 IRF3 luciferase reporter, at 10 µM, stronger effect = higher value.

Sequence of Voltage-gated potassium channel subunit beta-2 (Rattus norvegicus) (P62483 whole entry, looked up): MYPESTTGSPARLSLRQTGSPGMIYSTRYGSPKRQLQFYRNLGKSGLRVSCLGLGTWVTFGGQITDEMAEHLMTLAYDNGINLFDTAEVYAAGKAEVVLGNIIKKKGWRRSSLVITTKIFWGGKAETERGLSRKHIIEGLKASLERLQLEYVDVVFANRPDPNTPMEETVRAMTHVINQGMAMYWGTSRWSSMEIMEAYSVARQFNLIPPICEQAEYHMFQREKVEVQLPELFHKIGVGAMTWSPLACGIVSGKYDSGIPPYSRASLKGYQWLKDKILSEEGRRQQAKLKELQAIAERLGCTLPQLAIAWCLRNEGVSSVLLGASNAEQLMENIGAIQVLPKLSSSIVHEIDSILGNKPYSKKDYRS
Sequence of Alpha-2C adrenergic receptor (Homo sapiens) (P18825 whole entry, looked up): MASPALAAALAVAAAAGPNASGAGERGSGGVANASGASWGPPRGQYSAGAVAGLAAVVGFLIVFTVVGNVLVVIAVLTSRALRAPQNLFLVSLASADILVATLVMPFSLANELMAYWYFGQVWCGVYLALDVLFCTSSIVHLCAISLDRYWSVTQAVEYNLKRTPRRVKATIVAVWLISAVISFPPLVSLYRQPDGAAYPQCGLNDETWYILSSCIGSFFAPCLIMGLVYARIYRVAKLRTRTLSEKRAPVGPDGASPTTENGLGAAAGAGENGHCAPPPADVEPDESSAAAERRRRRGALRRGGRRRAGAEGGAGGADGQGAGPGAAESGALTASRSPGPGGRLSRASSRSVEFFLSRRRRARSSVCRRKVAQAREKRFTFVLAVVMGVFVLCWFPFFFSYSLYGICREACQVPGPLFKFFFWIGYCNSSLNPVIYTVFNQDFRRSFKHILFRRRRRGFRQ

Regarding `COc1ccc(C2=NOC(C(=O)NC3CCCCC3)C2)cc1OC` (configuration not stated), the cell count in test [1] is 832. In addition, the inhibition is -14.3% (inactive) in test [1], -84.9% (inactive) in test [3], 14.9% (inactive) in test [7] and 20.1% (inactive) in test [8]. Moreover, the inhibition of aggregation in test [2] is 1.9% (inactive). For the same compound, the nuclei count in test [2] is 104%; in test [3], 96.1%. The fluorescence slope in test [4] is -0.547 (inactive). Besides, in test [5], the NADPH fluorescence slope is -4.1e-05 (inactive). Also, the slope in test [6] is 0.00464 (inactive).
With `CC(=O)N(C(C)=O)c1cccc2c(N(C(C)=O)C(C)=O)cccc12`, the cell count in test [1] is 450. The inhibition in test [1] was -10.7% (inactive); in test [3], -28.6% (inactive); in test [7], 12.7% (inactive); in test [8] it was 31.6% (inactive). The inhibition of aggregation in test [2] is 26.2% (inactive). Also, the results for the nuclei count in test [2] and in test [3] were 44.9% and 87.9%, respectively. Further, the fluorescence slope in test [4] is -0.431 (inactive). In addition, the NADPH fluorescence slope in test [5] is -5.3e-05 (inactive). In addition, the slope in test [6] was 0.00429 (inactive).
As for `CCCOc1ccc(C2C(C(=O)OC)=CN(CCOC)C=C2C(=O)OC)cc1`, in test [1], the cell count came to 356. The inhibition in test [1] is -11.3% (inactive); in test [3], -128% (inactive); in test [7], 15.3% (inactive); in test [8] it was 27.8% (inactive). Further, the inhibition of aggregation in test [2] was -4.7% (inactive). Also, the nuclei count in test [2] is 116%; in test [3], 111%. In addition, the fluorescence slope in test [4] was -0.251 (inactive). In addition, in test [5], the NADPH fluorescence slope was 1.3e-05 (inactive). Moreover, the slope in test [6] is 0.00618 (inactive).
Consider `Cc1ccn2cc(CCNC(=O)CC(C)(C)C)nc2c1`, for which, in test [1], the cell count came out at 316. Further, the inhibition in test [1] was 6.4% (inactive); in test [3], -3.4% (inactive); in test [7], 3.87% (inactive); in test [8] it was 5.08% (inactive). In addition, in test [2], the inhibition of aggregation is -9.1% (inactive). In addition, the nuclei count in test [2] worked out at 95.6%; in test [3], 104%. Moreover, the fluorescence slope in test [4] is -0.307 (inactive). The NADPH fluorescence slope in test [5] is -5.9e-05 (inactive). For the same compound, the slope in test [6] was 0.00588 (inactive).
For the compound `COc1ccc(C2C3=C(CCCC3=O)Nc3nc(SCc4ccccc4)nn32)cc1OC` (configuration not stated), the cell count in test [1] was 665. Besides, the inhibition was -12.9% (inactive) in test [1], 32.2% (inactive) in test [3], 6.77% (inactive) in test [7] and 14.4% (inactive) in test [8]. Also, the inhibition of aggregation in test [2] was 9.2% (inactive). The nuclei count was 91.2% in test [2] and 105% in test [3]. In test [4], the fluorescence slope was -0.335 (inactive). Further, the NADPH fluorescence slope in test [5] is -6.9e-05 (inactive). Besides, the slope in test [6] is 0.00626 (inactive).
`Cc1cc(NS(=O)(=O)c2ccc(NC(=O)Nc3ccc4c(c3)OCO4)cc2)no1`: in test [1], the cell count turned out to be 599. Besides, the inhibition in test [1] was -10.7% (inactive); in test [3] it was -96.1% (inactive); in test [7], -9.3% (inactive); in test [8], -20.7% (inactive). Moreover, in test [2], the inhibition of aggregation was -12.8% (inactive). In addition, the nuclei count in test [2] was 108%; in test [3], 112%. For the same compound, the fluorescence slope in test [4] is -0.393 (inactive). For the same compound, in test [5], the NADPH fluorescence slope is -5.2e-05 (inactive). In addition, the slope in test [6] is 0.00596 (inactive).
Consider `COC(=O)c1ccccc1NC(=O)COc1ccc(S(=O)(=O)N2CCCC2)cc1C`, for which the cell count in test [1] was found to be 618. Also, the inhibition was 7% (inactive) in test [1], 44.3% (inactive) in test [3], 16.3% (inactive) in test [7] and 6.91% (inactive) in test [8]. Besides, the inhibition of aggregation in test [2] is 10.3% (inactive). Also, the nuclei count in test [2] was 88.3%; in test [3] it was 98.4%. Further, the fluorescence slope in test [4] is -0.405 (inactive). Moreover, the NADPH fluorescence slope in test [5] is 4.1e-06 (inactive). Moreover, the slope in test [6] is 0.00334 (inactive).
Turning to `CC(=O)Nc1cccc(NC(=O)c2ccco2)c1`, in test [1], the cell count was 286. Moreover, the inhibition is 2.5% (inactive) in test [1], -72.9% (inactive) in test [3], 5.39% (inactive) in test [7] and 26.7% (inactive) in test [8]. Further, the inhibition of aggregation in test [2] is -7.1% (inactive). Further, the nuclei count is 122% in test [2] and 131% in test [3]. In addition, in test [4], the fluorescence slope is -0.391 (inactive). For the same compound, the NADPH fluorescence slope in test [5] is 2.6e-05 (inactive). For the same compound, the slope in test [6] is 0.00425 (inactive).
Take `CCCS(=O)(=O)Nc1c(C(=O)O)[nH]c2ccccc12`: the cell count in test [1] was 665. The inhibition in test [1] was -11.9% (inactive); in test [3] it was -79.9% (inactive); in test [7] it was 12.6% (inactive); in test [8], 29% (inactive). For the same compound, the inhibition of aggregation in test [2] is -26.1% (inactive). Besides, the nuclei count in test [2] was 108%; in test [3] it was 147%. In addition, the fluorescence slope in test [4] is -0.415 (inactive). For the same compound, the NADPH fluorescence slope in test [5] was -3.3e-05 (inactive). Further, the slope in test [6] was 0.00314 (inactive).
With `COc1cc(OC)cc(C(=O)N2c3ccc(F)cc3CCC2C)c1` (configuration not stated), the cell count in test [1] was 282. In addition, the inhibition in test [1] is -4.7% (inactive); in test [3], -85.9% (inactive); in test [7], 12.9% (inactive); in test [8], 21.8% (inactive). Moreover, in test [2], the inhibition of aggregation is 19% (inactive). Also, the nuclei count in test [2] was determined as 83.6%; in test [3] it was 103%. For the same compound, the fluorescence slope in test [4] was -0.524 (inactive). In addition, the NADPH fluorescence slope in test [5] is -4.4e-05 (inactive). In addition, the slope in test [6] is 0.0061 (inactive).
On to `Cc1ccc(-n2ncc3c(=O)n(CC(=O)NCc4ccco4)cnc32)cc1`, for which the cell count in test [1] came to 473. Besides, the inhibition in test [1] is -7% (inactive); in test [3], -72.1% (inactive); in test [7], 21.7% (inactive); in test [8], 20.3% (inactive). The inhibition of aggregation in test [2] is 9.4% (inactive). Also, the nuclei count in test [2] worked out at 110%; in test [3] it was 108%. Also, in test [4], the fluorescence slope is -0.485 (inactive). Besides, the NADPH fluorescence slope in test [5] is -0.000156 (inactive). Besides, the slope in test [6] was 0.00543 (inactive).
Consider `Cc1cc(C)cc(-n2nnc(C(=O)NCc3ccc4c(c3)OCO4)c2N)c1`, for which the cell count in test [1] was found to be 571. Further, the inhibition in test [1] is 7.5% (inactive); in test [3] it was -17.7% (inactive); in test [7], 7.67% (inactive); in test [8], 22.1% (inactive). Besides, in test [2], the inhibition of aggregation was -33.1% (inactive). Further, the nuclei count in test [2] and in test [3] was 108% in each case. Besides, in test [4], the fluorescence slope is -0.572 (inactive). Also, the NADPH fluorescence slope in test [5] was 2.9e-05 (inactive). Moreover, the slope in test [6] was 0.00545 (inactive).

The values are drawn from PubChem BioAssay.
